Experiments:
Test in all cases: PBM binding z-score (relative to random genomic background probes); higher = stronger binding; sequences stand for … in GC…GCGATTGACAGCGTAGAATGAAGG
[1] = tested on: FXR:RXRa (NR concentration 270 nM, RXRa partner concentration 90 nM)
Summary of the method: (§1)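 Antibodies against each partner of ligand-free nuclear receptor dimers (one per run) detected binding on custom Agilent 4×180K protein-binding microarrays after 1 h incubation. The double-stranded probes had 34-nt variable regions carrying direct-repeat seeds, single-nucleotide variants, half-site ablations and random human genomic background sequences. Binding z-scores, from regression-normalized fluorescence, use the random background probes as reference.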

[2] = tested on: LXRa:RXRa (NR concentration 270 nM, RXRa partner concentration 90 nM)
Summary of the method: as §1

[3] = tested on: LXRa homodimer (NR concentration 270 nM)
Summary of the method: as §1

[4] = tested on: LXRb:RXRa (NR concentration 270 nM, RXRa partner concentration 90 nM)
Summary of the method: as §1

[5] = tested on: LXRb homodimer (NR concentration 270 nM)
Summary of the method: as §1

[6] = tested on: PPARa:RXRa (NR concentration 270 nM, RXRa partner concentration 90 nM)
Summary of the method: as §1

[7] = tested on: PPARg:RXRa (NR concentration 180 nM, RXRa partner concentration 90 nM)
Summary of the method: as §1

[8] = tested on: PPARg:RXRa 270nM:90nM, anti-RXR (NR concentration 270 nM, RXRa partner concentration 90 nM)
Summary of the method: as §1

[9] = tested on: PPARg:RXRa 30nM:10nM, anti-RXR (NR concentration 30 nM, RXRa partner concentration 10 nM)
Summary of the method: as §1

[10] = tested on: PPARg:RXRa 90nM:30nM, anti-RXR (NR concentration 90 nM, RXRa partner concentration 30 nM)
Summary of the method: as §1

[11] = tested on: PPARg:RXRa DBDmut IVT, anti-RXR (DBD mutation: RXRa K156A/R161A, NR concentration 270 nM, RXRa partner concentration 90 nM)
Summary of the method: as §1

[12] = tested on: PPARg:RXRa IVT, anti-PPARg (NR concentration 270 nM, RXRa partner concentration 90 nM)
Summary of the method: as §1

[13] = tested on: PPARg DBDmut:RXRa IVT, anti-PPARg (DBD mutation: PPARg1 K132A/R137A, NR concentration 270 nM, RXRa partner concentration 90 nM)
Summary of the method: as §1

[14] = tested on: PPARg DBDmut IVT, anti-PPARg (DBD mutation: PPARg1 K132A/R137A, NR concentration 270 nM)
Summary of the method: as §1

[15] = tested on: PPARg homodimer (NR concentration 180 nM)
Summary of the method: as §1

[16] = tested on: PXR:RXRa (NR concentration 270 nM, RXRa partner concentration 90 nM)
Summary of the method: as §1

[17] = tested on: PXR homodimer (NR concentration 270 nM)
Summary of the method: as §1

[18] = tested on: RARa:RXR (NR concentration 270 nM, RXRa partner concentration 90 nM)
Summary of the method: as §1

[19] = tested on: RARa homodimer (NR concentration 270 nM)
Summary of the method: as §1

[20] = tested on: RARb:RXRa (NR concentration 270 nM, RXRa partner concentration 90 nM)
Summary of the method: as §1

Sequence	PBM binding z-score [1]	PBM binding z-score [2]	PBM binding z-score [3]	PBM binding z-score [4]	PBM binding z-score [5]	PBM binding z-score [6]	PBM binding z-score [7]	PBM binding z-score [8]	PBM binding z-score [9]	PBM binding z-score [10]	PBM binding z-score [11]	PBM binding z-score [12]	PBM binding z-score [13]	PBM binding z-score [14]	PBM binding z-score [15]	PBM binding z-score [16]	PBM binding z-score [17]	PBM binding z-score [18]	PBM binding z-score [19]	PBM binding z-score [20]
GATACAGGTTCAGCTAGAGGCCAGAGTATGGAAA	0.427	0.656	-0.157	0.305	-0.537	1.29	0.495	0.117	-0.177	-0.176	-0.632	-0.397	-0.984	-1	0.61	1.19	-0.0373	1.64	0.321	1.35
TATACAGGGTCAAAGGCCAGACTACGAATGTCGA	7.5	6.15	2.32	4.84	2.22	6.39	8.41	7.38	5.4	7.02	2.56	5.03	3.07	1.98	2.4	4.42	0.626	6.23	1.41	4.56
ATCTCTAGGTAACGTTCAGTGAAAGATCGATAGA	0.596	0.51	-0.179	0.297	0.462	0.836	0.58	0.792	0.317	0.669	3.29	2.87	1.78	1.73	0.504	0.0439	0.0107	0.445	0.865	0.556
ATATGTAGATTAGCTGGGGTCATTCAGACTAGGC	3.43	3.51	1.55	4.27	1.51	4.33	1.45	2.53	0.88	1.9	1.08	1.54	1.36	1.4	1.47	5.46	2.56	5.47	1.07	2.59
GCTATTAGTTGAAAGGGCAACCTAATGATTCTCG	0.451	0.673	0.238	1.08	-0.393	2.38	2.46	4.31	2.24	4.3	0.686	0.831	0.904	0.354	0.978	0.94	0.54	1.56	0.795	2.02
CGTCCTAGGTCAAGGTCAGTGAAAGAGACTCGAA	5.87	4.07	0.811	3.5	0.178	4.87	4.31	4.45	1.48	3.5	3.53	4.08	0.311	0.279	3.52	3.4	0.941	4.02	1.1	5.01
TCTTGTAGATCAAAGGTTAAGAAAGCCGAAGCCT	1.74	1.97	-0.166	2.14	-0.146	4.65	8.31	8.09	9.09	8.69	2.11	3.55	0.0229	0.863	1.18	2.02	-0.0145	3.24	0.581	1.85
CCGAGTAGGTTATGGGGCATTCACGCAACGGTGA	0.165	0.583	-0.0835	0.908	0.284	2.27	3.48	4.67	2.32	4.69	3.46	3.48	0.0074	-0.799	1.81	-0.0726	-0.244	0.125	0.665	1.06
CGTCCAAGGTCAGCAGCTCAGTGAAAGCGACGTG	5.06	3.06	-0.124	2.14	-0.454	4	1.68	2.61	0.139	1.47	2.5	2.27	-0.354	-0.261	1.96	2.16	-0.1	2.83	0.297	4.83
TCTCGAAGGACACGAAGGTCAGAGCTTTCCAGAG	1.04	1.12	-0.125	1.03	-0.73	1.91	0.515	1.8	2.96	2.27	1.58	1.03	-0.558	-0.971	1.64	1.54	0.219	2.12	0.163	3.34
CCTAGTTGGTCAGGAGGTAACACACCGGATATGA	0.273	0.0725	0.325	0.204	-0.0466	0.433	0.902	1.08	0.0146	0.419	0.719	1.36	0.594	0.266	1.37	0.0397	0.446	0.422	1.49	0.781
TAATATAGGTAAATGCTAGGTGAAAGTCCGATCT	0.659	0.683	0.391	0.477	0.54	2.09	2.64	2.55	1.74	1.99	5.57	5.11	2.14	2.14	1.2	0.298	0.623	0.771	1.52	0.389
TTAATGAGGTTAAAGATCAGGGAACGTGGCGTCG	3.44	3.14	0.612	2.28	0.716	5.01	6.53	7.02	6.34	7.88	4.2	4.61	2.12	1.16	1.89	2.4	0.342	3.61	1.1	2.33

Reference: the supplement of paper PMC6555819
